Data published in the supplement of paper PMC8975748.
Structures can show the parent of a compound that is named as a salt.

What follows are compounds tested on Saccharomyces cerevisiae BY4741 SeMeCo community (assay: z-score of subpopulation abundance vs DMSO median, subpopulation auxotrophic for LU; higher = larger share of this subpopulation than in DMSO controls). Details: 10 µM; 24 h; SM minimal medium; subpopulation (auxotrophy): LU.
Method: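 Fluorescent four-plasmid SeMeCo (self-establishing metabolically cooperating S. cerevisiae BY4741 community; plasmids pH-mRuby2, pL-mWasabi, pU-eCFP, pM-TagRFP657) was grown 24 h in minimal SM medium with each Selleck FDA-approved drug at 10 µM in 384-well plates. Cells were fixed and imaged by high-content confocal microscopy. For each auxotrophic subpopulation (and the prototroph), a z-score gives the deviation from the DMSO vehicle-control population median.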
`C=C1CCN([C@H](C)[C@](O)(Cn2cncn2)c2ccc(F)cc2F)CC1` [Efinaconazole] was tested, and the “z-score of subpopulation abundance” value was -1.98. With `CC1=Nc2ccc(Cl)cc2S(=O)(=O)N1` [Diazoxide] the “z-score of subpopulation abundance” value was -0.67. For `CN(Cc1cnc2nc(N)nc(N)c2n1)c1ccc(C(=O)N[C@@H](CCC(=O)O)C(=O)O)cc1` [Methotrexate disodium], the “z-score of subpopulation abundance” value was -3.33. For `CCCCCOc1ccccc1/C(=C\SC)n1ccnc1` [Neticonazole Hydrochloride], the “z-score of subpopulation abundance” value was -2.84. In the case of `CO/N=C(/C(=O)N[C@@H]1C(=O)N2C(C(=O)OCOC(=O)C(C)(C)C)=C(C)CS[C@H]12)c1csc(N)n1` [Cefetamet pivoxil hydrochloride], the “z-score of subpopulation abundance” value is reported as 0.94. For `O=C(O)Cc1ccccc1Nc1c(Cl)cccc1Cl` [Diclofenac Sodium], the “z-score of subpopulation abundance” value was -0.84. `CCOC(=O)C1=C[C@]2(CC)CCCN3CCc4c(n1c1ccccc41)[C@@H]32` [Vinpocetine] was tested, and the “z-score of subpopulation abundance” value was 0.81. For `Clc1ccccc1C(c1ccccc1)(c1ccccc1)n1ccnc1` [Clotrimazole], the “z-score of subpopulation abundance” value was -0.93. In the case of `CCOc1cc(NC(C)=O)ccc1C(=O)OC` [Ethopabate], the “z-score of subpopulation abundance” value is reported as 1.2. `C1N2CN3CN1CN(C2)C3` [Methenamine] was tested, and the “z-score of subpopulation abundance” value was -0.57. `CN(C)CC(c1ccc(O)cc1)C1(O)CCCCC1` (stereo not given) [Desvenlafaxine] was tested, and the “z-score of subpopulation abundance” value was -0.16. With `Cc1ccnc(NS(=O)(=O)c2ccc(N)cc2)n1` [Sulfamerazine] the “z-score of subpopulation abundance” value was 0.43. For `Oc1c(Cl)cc(Cl)c(Cl)c1Cc1c(O)c(Cl)cc(Cl)c1Cl` [Hexachlorophene], the “z-score of subpopulation abundance” value was -0.56. With `C[C@H](NCc1ccc(OCc2cccc(F)c2)cc1)C(N)=O` [Safinamide Mesylate] the “z-score of subpopulation abundance” value was 0.54. With `CCCN(CCc1cccs1)[C@H]1CCc2c(O)cccc2C1` [Rotigotine] the “z-score of subpopulation abundance” value was -0.93. In the case of `CC(C)C(=O)Oc1ccc(CO)cc1[C@H](CCN(C(C)C)C(C)C)c1ccccc1` [Fesoterodine Fumarate], the “z-score of subpopulation abundance” value is reported as -0.25. In the case of `CN[C@H]1CC[C@@H](c2ccc(Cl)c(Cl)c2)c2ccccc21` [Sertraline HCl], the “z-score of subpopulation abundance” value is reported as -0.7. In the case of `CO/N=C(\C(=O)N[C@@H]1C(=O)N2C(C(=O)O)=C(CSc3nc(C)c(CC(=O)O)s3)CS[C@H]12)c1csc(N)n1` [Cefodizime Sodium], the “z-score of subpopulation abundance” value is reported as 0.22. In the case of `CS(=O)(=O)c1ccc(C2=C(c3ccccc3)C(=O)OC2)cc1` [Rofecoxib], the “z-score of subpopulation abundance” value is reported as 0.3. For `C#C[C@]1(OC(C)=O)CC[C@H]2[C@@H]3CCC4=C[C@@H](OC(C)=O)CC[C@@H]4[C@H]3CC[C@@]21C` [Ethynodiol diacetate], the “z-score of subpopulation abundance” value was -0.48. In the case of `Clc1ccc(COC(Cn2ccnc2)c2ccc(Cl)cc2Cl)cc1` (stereo not given) [Econazole], the “z-score of subpopulation abundance” value is reported as -0.93. For `COc1cc(C(C)=O)ccc1OCCCN1CCC(c2noc3cc(F)ccc23)CC1` [Iloperidone], the “z-score of subpopulation abundance” value was -0.41. For `CCOC(=O)C1=C[C@@H](OC(CC)CC)[C@H](NC(C)=O)[C@@H](N)C1` [Oseltamivir Phosphate], the “z-score of subpopulation abundance” value was -0.72. With `Clc1ccc(COC(Cn2ccnc2)c2ccc(Cl)cc2Cl)c(Cl)c1` (stereo not given) [Miconazole] the “z-score of subpopulation abundance” value was 4.36. In the case of `Cc1c(-c2ccc(O)cc2)n(Cc2ccc(OCCN3CCCCCC3)cc2)c2ccc(O)cc12` [Bazedoxifene Acetate], the “z-score of subpopulation abundance” value is reported as 0.06. With `O=C1Cc2cc(CCN3CCN(c4nsc5ccccc45)CC3)c(Cl)cc2N1` [Ziprasidone HCl] the “z-score of subpopulation abundance” value was -0.33. With `C[N+]1(C)[C@@H]2CC[C@H]1C[C@@H](OC(=O)C(O)c1ccccc1)C2` (stereo not given in full) [Homatropine Methylbromide] the “z-score of subpopulation abundance” value was 0.06. `C/C(=C\C(=O)OCCCCCCCCC(=O)O)C[C@@H]1OC[C@H](C[C@@H]2O[C@H]2[C@@H](C)[C@H](C)O)[C@@H](O)[C@H]1O` [Mupirocin calcium] was tested, and the “z-score of subpopulation abundance” value was 0.56. With `c1ccc(-c2ccc(C(c3ccccc3)n3ccnc3)cc2)cc1` (stereo not given) [Bifonazole] the “z-score of subpopulation abundance” value was -0.8. For `CCCCOc1ccc(C(=O)CCN2CCCCC2)cc1` [Dyclonine HCl], the “z-score of subpopulation abundance” value was -0.73. `Cc1cc(-n2c(=O)[nH]c(=O)n(C)c2=O)ccc1Oc1ccc(SC(F)(F)F)cc1` [Toltrazuril] was tested, and the “z-score of subpopulation abundance” value was -0.65. For `CCOC(=O)c1ccc(N)cc1` [Benzocaine hydrochloride], the “z-score of subpopulation abundance” value was 0.5. In the case of `C=C[C@]1(C)C[C@@H](OC(=O)CSC(C)(C)CNC(=O)[C@H](N)C(C)C)[C@]2(C)[C@H](C)CC[C@]3(CCC(=O)[C@H]32)[C@@H](C)[C@@H]1O` [Valnemulin HCl], the “z-score of subpopulation abundance” value is reported as 0.87. `CN(C)[C@@H]1C(=O)C(C(N)=O)=C(O)[C@@]2(O)C(=O)C3=C(O)c4c(O)ccc(Cl)c4[C@@H](O)[C@H]3C[C@@H]12` [Demeclocycline HCl] was tested, and the “z-score of subpopulation abundance” value was -0.08. In the case of `CCc1nn(CCCN2CCN(c3cccc(Cl)c3)CC2)c(=O)n1CCOc1ccccc1` [Nefazodone hydrochloride], the “z-score of subpopulation abundance” value is reported as 0.49. In the case of `CN1[C@@H]2CC[C@H]1C[C@@H](OC(c1ccccc1)c1ccccc1)C2` [Benztropine mesylate], the “z-score of subpopulation abundance” value is reported as -0.21. `CC(=O)[O-].[K+]` [Potassium acetate] was tested, and the “z-score of subpopulation abundance” value was -0.01. In the case of `O=C(O)CCC(=O)c1ccc(-c2ccccc2)cc1` [Fenbufen], the “z-score of subpopulation abundance” value is reported as 1.1. In the case of `Fc1ccc([C@@H]2CCNC[C@H]2COc2ccc3c(c2)OCO3)cc1` [Paroxetine mesylate], the “z-score of subpopulation abundance” value is reported as 0.46. With `C[C@H](NCc1ccc(OCc2cccc(F)c2)cc1)C(N)=O` [Safinamide] the “z-score of subpopulation abundance” value was 0.99.
